From PubChem BioAssay
C diff HTS: inhibitors of Clostridium difficile growth. Clostridium difficile clinical isolate growth, OD600, 24 h; hits give low values. growth activity, negative = inhibition, % at 16 µg/mL (by protocol). 86,000 tested, 0.25% active. AID 1259249;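 active means mean growth activity at or below -80% and every replicate also at or below -80%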;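 further: 0% = DMSO wells and -100% = levofloxacin 16 µg/mL wells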
Pf Dd2 growth: blocks growth of Plasmodium falciparum Dd2 parasites; P. falciparum Dd2 growth, SYBR Green, 72 h; hits give low values; activity change, % at 10 µM; 94,000 tested, 2.3% active; in the data active means activity change below about -80%
T cruzi growth: blocks T. cruzi growth in NIH3T3 culture. inhibition, % at 8.34 µM. AID 624255. 77,000 tested, 5.9% active. T. cruzi beta-gal in NIH3T3, GalScreen luminescence, 90 h;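 active means mean inhibition above about 93%, with at least 55% of replicates each passing it, limit read from the data, passing the limit was not always enough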
Active calls of the source: *. Most compounds without a hit are left out; they make up all but 6.8% or so of the library.

COc1cccc(CN2CC3(CN(CC4CCOCC4)C3)c3c([nH]c4cc(OC)ccc34)[C@H]2CO)c1 was read as C diff HTS 18 and Pf Dd2 growth -83*.
For COc1ccc2c3c(n(C)c2c1)[C@@H](CO)N(C(=O)C1CCCC1)CC31CCN(CC2CCCC2)CC1 the results were C diff HTS 1 and Pf Dd2 growth -43.
For C[C@H](CO)N1C[C@H](C)[C@@H](CN(C)C(=O)Nc2cccc3ccccc23)Oc2ccc(NS(C)(=O)=O)cc2C1=O the results were C diff HTS -7, Pf Dd2 growth -5 and T cruzi growth 36.
For C[C@H]1CN([C@@H](C)CO)C(=O)c2cc(NC(=O)CCC(F)(F)F)ccc2O[C@@H]1CN(C)C(=O)Nc1cccc2ccccc12 the results were C diff HTS -1, Pf Dd2 growth -31 and T cruzi growth 28.
CNC[C@@H]1Oc2ccc(NS(=O)(=O)c3c(C)noc3C)cc2C(=O)N([C@H](C)CO)C[C@H]1C was read as C diff HTS -9, Pf Dd2 growth 37 and T cruzi growth 21.
For COc1ccc(S(=O)(=O)Nc2ccc3c(c2)C(=O)N([C@@H](C)CO)C[C@H](C)[C@@H](CN(C)C(=O)NC2CCCCC2)OCCCC[C@@H](C)O3)cc1 the results were C diff HTS 6, Pf Dd2 growth -87* and T cruzi growth 101.
`C[C@@H]1CN([C@@H](C)CO)C(=O)Cc2cc(NC(=O)c3ccncc3)ccc2O[C@@H]1CN(C)Cc1ccc(C(=O)Nc2ccccc2N)cc1` gave C diff HTS 7 and Pf Dd2 growth -85*.
For C[C@@H]1CN([C@H](C)CO)C(=O)c2cc(NC(=O)CCC(F)(F)F)ccc2O[C@@H](C)CCCCO[C@H]1CN(C)Cc1ccc(Cl)c(Cl)c1 the results were C diff HTS 2, Pf Dd2 growth -83* and T cruzi growth 44.
CN1c2ccc(C#Cc3cccnc3)cc2[C@@H]2[C@@H](CCN2C(=O)C2CCCC2)[C@@H]1CO was read as C diff HTS 13 and Pf Dd2 growth -74.
Screening C[C@H](CO)N1C[C@H](C)[C@@H](CN(C)C(=O)Nc2ccccc2)Oc2ccc(NS(=O)(=O)c3ccc(F)cc3)cc2CC1=O returned C diff HTS 1, Pf Dd2 growth 19 and T cruzi growth -5.
`COc1ccccc1-c1cn(CC[C@H]2CC[C@H](NC(=O)NC(C)C)[C@H](CO)O2)nn1` gave C diff HTS 0, Pf Dd2 growth -5 and T cruzi growth 24.
`COc1ccc(C#Cc2ccc3c(c2)O[C@@H](CN(C)C)[C@@H](C)CN([C@H](C)CO)S3(=O)=O)cc1` gave C diff HTS 3, Pf Dd2 growth -43 and T cruzi growth 41.
C[C@H]1CN([C@@H](C)CO)C(=O)c2cc(C3=CCCC3)cnc2O[C@@H]1CN(C)C(=O)Nc1ccc(C(F)(F)F)cc1 was read as C diff HTS -1, Pf Dd2 growth -54 and T cruzi growth 82.
Screening O=C(C[C@H]1CC[C@@H](NC(=O)c2ccccn2)[C@@H](CO)O1)NCc1cc(F)cc(F)c1 returned C diff HTS -1, Pf Dd2 growth -5 and T cruzi growth 32.
Screening CCC(=O)N1CC[C@@H]2[C@H]1c1cc(C#Cc3ccc(F)cc3)ccc1N[C@@H]2CO returned C diff HTS -16, Pf Dd2 growth -21 and T cruzi growth 51.
`Cc1ccc(S(=O)(=O)N(C)C[C@@H]2Oc3c(NC(=O)c4nc5ccccc5s4)cccc3C(=O)N([C@@H](C)CO)C[C@H]2C)cc1` gave C diff HTS 0, Pf Dd2 growth -85* and T cruzi growth 68.
Screening COc1ccc2c3c([nH]c2c1)[C@H](CO)N(C(=O)Nc1c(C)noc1C)CC31CCN(CC2CCCCC2)CC1 returned C diff HTS 2 and Pf Dd2 growth -59.
For COc1ccc2c3c(n(C)c2c1)[C@H](CO)N(C(=O)Cc1ccccc1)CC31CN(C(=O)Cc2ccccc2)C1 the results were C diff HTS 9 and Pf Dd2 growth -83*.
For C[C@@H]1CN([C@H](C)CO)C(=O)c2cccc(NC(=O)c3ccncc3)c2O[C@H]1CN(C)CC1CCCCC1 the results were C diff HTS 5, Pf Dd2 growth -27 and T cruzi growth 74.
C/C=C/c1ccc([C@H]2[C@@H](CO)N(CC3CCCCC3)[C@@H]2CNC(C)C)cc1 was read as C diff HTS 35 and Pf Dd2 growth -94*.
